Only a selection was taken, and hits are over-represented in it overall.
PglD inh = blocks C. jejuni PglD acetyltransferase activity; purified PglD enzyme, DTNB colorimetric CoA detection; inhibition, % at 12.5 µM; 360,000 compounds, 0.098% hits; AID 602405; in the data active = inhibition above about 16%, passing the limit was not always enough
PDI inh = blocks human protein disulfide isomerase activity; PDI insulin aggregation turbidity, A650, 90 min; inhibition, % at 10 µM; 350,000 compounds, 0.052% hits;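 active = mean inhibition across replicates of 30% or more, whatever share of single replicates reach that level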
CendR NRP1 mod = NRP-1/CendR interaction modulation; O14786; FAM-RPARPAR peptide binding to NRP-1, fluorescence polarization; inhibition, % at 25 µM; 360,000 compounds, 0.85% hits;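 active = inhibition or corrected inhibition above about 18%, plus a signal ratio from 0.5 to 1.5, limit read from the data, passing the limit was not always enough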
Target sequence (O14786 whole entry, looked up): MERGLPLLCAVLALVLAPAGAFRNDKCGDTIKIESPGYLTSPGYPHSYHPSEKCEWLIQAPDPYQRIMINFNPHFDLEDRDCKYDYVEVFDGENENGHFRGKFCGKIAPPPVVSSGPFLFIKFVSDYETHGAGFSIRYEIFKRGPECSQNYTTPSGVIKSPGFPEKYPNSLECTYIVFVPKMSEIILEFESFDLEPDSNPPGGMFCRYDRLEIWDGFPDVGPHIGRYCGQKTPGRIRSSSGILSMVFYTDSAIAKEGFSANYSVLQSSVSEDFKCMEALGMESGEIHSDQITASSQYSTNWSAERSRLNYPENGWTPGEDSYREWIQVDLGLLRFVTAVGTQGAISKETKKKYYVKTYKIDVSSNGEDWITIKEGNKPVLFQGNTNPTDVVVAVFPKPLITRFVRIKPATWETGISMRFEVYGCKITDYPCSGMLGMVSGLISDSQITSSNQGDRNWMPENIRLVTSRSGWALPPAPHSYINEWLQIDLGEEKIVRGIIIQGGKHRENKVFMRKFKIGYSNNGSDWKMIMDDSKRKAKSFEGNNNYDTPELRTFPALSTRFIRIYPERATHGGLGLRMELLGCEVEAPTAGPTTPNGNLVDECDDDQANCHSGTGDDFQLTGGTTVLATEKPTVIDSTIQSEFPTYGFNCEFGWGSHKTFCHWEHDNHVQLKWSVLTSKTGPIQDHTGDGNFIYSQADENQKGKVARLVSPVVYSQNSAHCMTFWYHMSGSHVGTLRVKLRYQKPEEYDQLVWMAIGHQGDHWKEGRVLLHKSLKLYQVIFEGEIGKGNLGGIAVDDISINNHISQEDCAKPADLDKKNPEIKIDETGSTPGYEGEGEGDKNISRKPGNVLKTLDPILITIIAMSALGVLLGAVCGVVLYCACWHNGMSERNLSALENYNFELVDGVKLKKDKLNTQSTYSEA
ALR H2O2 inh = inhibitors of human sulfhydryl oxidase ALR; P55789; purified ALR, DTT oxidation, H2O2 HRP-luminol luminescence; inhibition, % (no concentration beside the values); 290,000 compounds, 3.8% hits; AID 485317;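 active = mean replicate inhibition above about 79%, with every replicate also reaching it, limit read from the data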
ERp5 block = inhibitors of human ERp5. 350,000 compounds, 0.05% hits. Q15084. inhibition, % at 9.99 µM. ERp5 insulin aggregation, absorbance 650 nm, 90 min;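 active = mean replicate inhibition above about 25%, with every replicate also reaching it, limit read from the data, passing the limit was not always enough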
ARNT TACC3 PPI = disruptors of human ARNT/TACC3 interaction; inhibition, % at 9.99 µM; AlphaScreen His-ARNT PAS-B/GST-TACC3 binding, luminescence; TACC3 fragment carries E629A point mutation; 390,000 compounds, 0.66% hits; AID 623870; Q9Y6A5;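 active = mean inhibition of replicates at least 50% and at least half of replicates each reaching 50%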;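 note: 0% = complete ARNT plus TACC3 wells and 100% = ARNT alone without TACC3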
* marks the source's active call; other numbers are inactive results; nt = not tested or not shown.

SMILES | PglD inh | PDI inh | CendR NRP1 mod | ALR H2O2 inh | ERp5 block | ARNT TACC3 PPI
CCOc1ccc(OCc2ccc(C(=O)N3CCCC3)o2)cc1 | 2.3 | -2.3 | -3.3 | -1.0 | 1.7 | -4.5
Cc1ccc(SC[C@H](CC(C)C)N2CCN(CCc3ccccc3)CCC2=O)cc1 | -3.2 | 0.6 | 6.3 | nt | nt | -0.3
O=C(N[C@H]1CC[C@H](CCNS(=O)(=O)c2ccccc2)O[C@H]1CO)c1cccc(F)c1 | 0.0 | nt | nt | nt | 4.1 | 2.9
CC(=O)N(C)C[C@@H]1Oc2cc(C#CCC3CCCC3)ccc2S(=O)(=O)N([C@H](C)CO)C[C@H]1C | 1.6 | nt | nt | nt | -3.0 | -1.4
CCNC(=O)[C@@H]1[C@@H](CO)[C@@H]2Cn3c(ccc(-c4ccccc4)c3=O)[C@@H]2N1Cc1ccccn1 | 1.1 | nt | nt | nt | 6.1 | 43.5*
O=C(O)c1ccc(-c2nc(-c3ccccc3)c(-c3cccs3)[nH]2)cc1 | nt | 2.5 | 8.8 | 0.4 | 1.4 | 8.4
CC(=O)Nc1ccc2nc3c(=O)n(C)c(=O)n(C)c3nc2c1 | nt | -4.0 | 42.2* | -21.8 | -0.5 | 18.3
COc1cccc(C#Cc2ccc3c(c2)[C@H]2[C@H](CCN2C(=O)c2ccc4c(c2)OCO4)[C@H](CO)N3)c1 | nt | nt | nt | nt | 3.1 | nt
O=[N+]([O-])c1ccc(CNc2ccc(F)cc2)s1 | -2.1 | 2.1 | -5.8 | 98.7* | -1.5 | 5.4
O=C(Nc1ccccc1)Nc1nnc(-c2ccccc2)o1 | 7.1 | -9.1 | 40.2* | -4.3 | nt | 1.0
O=C(Nc1cccc(F)c1)NC1(C(=O)N2CCC(O)CC2)CCCCC1 | -0.9 | -5.5 | 24.4* | -19.5 | 1.8 | -2.8
N#Cc1c(-c2ccccc2)cc(-c2ccc(O)cc2)nc1N | -5.6 | -2.8 | 10.0 | 99.3* | -5.5 | -2.2
COc1ccc(NC2CCCN(C(=O)c3ccc4[nH]c(C)c(C)c4c3)C2)cc1 (centres undefined) | -5.5 | -1.4 | 8.6 | 87.7* | -0.3 | 7.1
N#C/C(=C\c1ccc(N2CCOCC2)o1)C(=O)Nc1ccc(O)cc1 | 1.7 | -0.7 | 135.4 | 99.0* | -2.6 | 3.7
O=C(CSc1nncn1-c1ccccc1)Nc1ccc(N2CCOCC2)cc1 | 6.1 | -4.9 | 12.9 | 98.6* | nt | -11.6
Cc1cccc(NC(=O)Cn2c(/C=C/c3ccccc3)nc3ccccc32)c1 | nt | 5.4 | -6.8 | -11.6 | 6.0 | 47.5*
CCOC(=O)C1=C(C)NC(=O)NC1c1cn(-c2ccccc2)nc1-c1cccs1 (centres undefined) | 2.6 | 7.1 | -5.9 | -4.1 | nt | 0.8
O=C(c1cccs1)N1CCN(c2ccccc2)CC1 | -5.2 | 1.6 | -6.4 | 98.2* | 4.2 | -7.1
COc1ccc(-c2nc(CS(=O)CC(=O)NC3CCCCC3)c(C)o2)cc1OC (centres undefined) | 1.6 | -5.3 | 8.2 | 99.3* | 4.8 | -4.7
COc1ccc(NC2CCCN(C(=O)COc3ccc(Cl)cc3C)C2)cc1OC (centres undefined) | nt | -2.9 | 16.1 | 96.1* | -0.8 | 14.1
COc1ccc(S(=O)(=O)N2C[C@@H](O)COC[C@H]3O[C@@H](CC(=O)NCCCN4CCOCC4)CC[C@@H]32)cc1 | 0.7 | nt | nt | nt | 2.1 | -6.1
COc1cc(CO)cc(I)c1O[C@H]1C=C(C(=O)NCCO)C[C@@H](N(CC2CCCCC2)C(=O)c2ccc(C(F)(F)F)cc2)[C@@H]1O | -0.2 | nt | nt | nt | 2.6 | -6.7
Nc1nn2cc(-c3ccccc3)nc2c2ccccc12 | nt | -7.2 | -12.7 | 95.4* | 0.9 | -0.7
Cc1cccc(-c2cnn(-c3ccccc3)c2N)c1 | 1.0 | -2.8 | -11.2 | 68.4 | 2.3 | -20.6
Cc1cc(C)cc(NC(=O)CSc2nc3[nH]c(=O)cc(O)c3s2)c1 | 10.3 | 3.2 | -15.5 | 98.4* | 5.1 | -9.6
SMILES | PglD inh | PDI inh | CendR NRP1 mod | ALR H2O2 inh | ERp5 block | ARNT TACC3 PPI
C[C@H](O)C#Cc1cnc2c(c1)C(=O)N([C@@H](C)CO)C[C@H](C)[C@H](CN(C)CC1CCCCC1)O2 | -0.6 | nt | nt | nt | 32.2* | -8.2
O=C(CCC(=O)Nc1ccccc1Cl)NN=C1CCCC1 | -3.1 | -7.9 | 21.9* | -14.7 | 9.6 | -2.9
COc1c(OC)c(O)c2c(=O)cc(-c3c(O)cccc3O)oc2c1OC | -4.7 | nt | 13.7 | 96.6* | 5.2 | 7.1
CCCCCCCCCCCCCCCC[n+]1cccc2ccccc21 | nt | 6.1 | 42.2* | 3.7 | 7.8 | 19.1
Cc1ccc(S(=O)(=O)Cn2nnnc2C(c2ccccc2)N2CCN(c3ncccn3)CC2)cc1 (centres undefined) | 1.6 | -2.8 | 7.1 | 1.8 | nt | -3.0
COc1cc(C(=O)NNc2nc3cc4c(cc3s2)OCO4)cc(OC)c1OC | 3.5 | nt | -5.1 | 99.2* | 1.3 | 7.4
COc1ccc(OC)c(/C=N/N(C)c2ccccc2)c1 | -0.7 | -6.8 | 16.6 | 98.9* | nt | -3.0
C/C(=N\O)c1ccc2c3c([nH]c2c1)CCCC3 | -8.0 | -4.1 | 6.7 | 97.4* | nt | 8.1
C=CCn1c(SCCOc2ccccc2)nnc1C(C)NC(=O)c1ccccc1 (centres undefined) | nt | 6.0 | -1.8 | -1.0 | nt | -4.6
CNC(=O)c1nn(-c2ccc(Cl)cc2)ccc1=O | -1.4 | -2.2 | 5.2 | -0.1 | nt | -1.2
COc1cc(/C=C(\C#N)c2nc3ccccc3[nH]2)cc(OC)c1O | nt | 16.1 | 132.8 | 99.3* | 11.9 | 11.0
O=C(c1ccccc1F)N1CCN(Cc2ccccc2F)CC1 | nt | -3.9 | 29.1* | 0.8 | nt | -9.7
CCNC(=O)[C@@H]1[C@@H](CO)[C@@H]2Cn3c(ccc(C4=CCCC4)c3=O)[C@@H]2N1C(=O)C1CC1 | -1.8 | nt | nt | nt | 1.2 | 3.1
CNC(=O)C[C@H]1CC[C@H]2[C@H](COc3ccc(NC(=O)Nc4cccc(F)c4)cc3C(=O)N2C)O1 | 3.9 | nt | nt | nt | nt | -2.0
CN1C(=O)c2ccccc2NC(=O)[C@]12O[C@@H]2c1cccc(O)c1 | 1.0 | nt | -60.0 | 98.6* | 2.2 | -5.8
Cc1ccnc(NC(c2ccccc2)c2ccc3cccnc3c2O)c1 (centres undefined) | 0.5 | 2.4 | 33.0* | nt | 9.3 | 23.9
COc1ccccc1NC(=O)Nc1ccccc1C#N | 1.4 | -1.8 | 2.6 | -10.8 | 0.8 | 3.1
O=C(N[C@@H]1C=C[C@H](CC(=O)N2CCCCC2)O[C@H]1CO)c1ccc2c(c1)OCO2 | 4.7 | nt | nt | nt | 6.6 | -4.8
CO[C@@H]1CN(C)C(=O)c2ccc(NC(=O)NC3CCCCC3)cc2OC[C@@H](C)N(CC2CC2)C[C@H]1C | 2.3 | nt | nt | nt | -0.3 | -17.2
C[C@@H]1CN([C@@H](C)CO)C(=O)c2cc(NS(=O)(=O)c3ccc(Cl)cc3)ccc2O[C@@H](C)CCCCO[C@@H]1CN(C)C(=O)Nc1ccc(C(F)(F)F)cc1 | 0.0 | nt | nt | nt | 0.9 | 6.0
Oc1ccc(/C=N/Nc2cc(N3CCCC3)nc(N3CCCC3)n2)cc1 | -4.5 | 6.7 | 3.5 | 14.2 | nt | -1.8
CCC(=O)N(C)C[C@@H]1Oc2cc(-c3cncnc3)ccc2S(=O)(=O)N([C@@H](C)CO)C[C@H]1C | -0.8 | nt | nt | nt | 3.5 | -4.8
CC(C)C(=O)Nc1ccc2c(c1)nc1n2CCSC1 | 4.0 | -2.8 | -10.0 | 98.6* | nt | 2.4
CC(=O)/C(=N/Nc1cccc(Cl)c1)N1CCOCC1 | nt | 2.2 | 3.9 | 98.2* | nt | 3.6

Compound activity deposited in PubChem by several laboratories.
